In general, AC50 refers to the midpoint of the concentration-response curve, whichever way the signal moves.

“And” between values parts separate entries of the source, which are not always exact repeats. Equal entries are not always repeated. About 5,700 (36%) of roughly 16,000 compounds were called active. Another 24% or so got no clear call; they are omitted. Calls follow the shape of the dose curve; as a rule, active = well fitted curve in the direction sought with a large enough effect; inconclusive = small, poorly fitted or top-dose-only effect, or effect the other way; inactive = no such curve, though single readings can be large or run the other way. The list shows a part of the results.
% is scaled to controls: 0 for no effect and ±100 for the full control effect.

This experiment deals with Cytochrome P450 1A2 (Homo sapiens) (UniProt P05177). Nature of the experiment: Cytochrome panel assay with activity outcomes. Particulars: recombinant CYP, pro-luciferin dealkylation, luminescence, p450-cyp1a2; series mostly up to 57.1 µM.
Cytochrome P450 1A2 (Homo sapiens), sequence (P05177 whole entry, looked up): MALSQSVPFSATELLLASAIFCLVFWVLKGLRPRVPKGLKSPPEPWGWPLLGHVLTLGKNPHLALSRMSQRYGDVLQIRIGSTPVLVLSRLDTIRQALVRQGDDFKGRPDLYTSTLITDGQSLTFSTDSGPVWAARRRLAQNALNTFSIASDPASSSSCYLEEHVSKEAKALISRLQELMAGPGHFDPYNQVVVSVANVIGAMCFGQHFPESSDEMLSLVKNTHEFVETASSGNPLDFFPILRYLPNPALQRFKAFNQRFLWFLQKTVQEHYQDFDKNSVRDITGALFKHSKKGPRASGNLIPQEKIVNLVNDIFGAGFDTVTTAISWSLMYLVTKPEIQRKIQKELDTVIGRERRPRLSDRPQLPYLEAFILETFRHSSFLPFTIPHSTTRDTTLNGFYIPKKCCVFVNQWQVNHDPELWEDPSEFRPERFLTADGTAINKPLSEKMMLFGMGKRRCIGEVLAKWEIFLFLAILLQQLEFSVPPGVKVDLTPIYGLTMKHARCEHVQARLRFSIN
Consider `N[C@@H](Cc1ccc(O)c(O)c1)C(=O)O`, for which the AC50 entry is “inactive”. For the compound `NCC1CCC(C(=O)O)CC1` (stereo unspecified), the AC50 result is “inactive”. For `O=S(=O)(O)c1ccc2cc(N=Nc3cc(S(=O)(=O)O)c4cccnc4c3O)ccc2c1`, the activity, negative = inhibition was -18.8% [at 2.29 µM] (inactive). Still for that read-out and setting: in the case of `Cc1ccc(S(=O)(=O)N[C@H]2COC(=O)C/C=C\[C@@H](C)COC(=O)C/C=C\[C@@H]2C)cc1` it was 0.253% [at 11.4 µM] (inactive) and 8.99% [at 11.4 µM] (inactive). As to `N#Cc1nc(COc2ccccc2Cl)oc1NCc1ccco1`, the AC50 is 14100 nM (active). On to `O=C(CCN1C(=O)C2C3C=CC(C3)C2C1=O)Nc1ccc2ncccc2c1` (stereo unspecified), for which the AC50 result was “inactive”.

With `N#Cc1cccc(NC(=O)N2CC[C@@]3(CCCN(C(=O)c4ccncc4)C3)C2)c1`, the AC50 entry was “inactive”.

With `O=Nc1c(-c2c(O)[nH]c3ccccc23)[nH]c2ccccc12`, the AC50 was 31.6 nM (active).

On to `CN(C)CC[C@H](c1ccc(Br)cc1)c1ccccn1`, for which the AC50 result was “inactive”.

With `Clc1ccc(-c2csc(N3CCC(c4ccccc4)C3)n2)cc1` (stereo unspecified), the AC50 was 3550 nM (active). In the case of `O=C(COC(=O)c1cccc(S(=O)(=O)N2CCN(c3ccccc3)CC2)c1)NCc1ccco1`, the AC50 result was “inactive”. For the compound `CC(C)CN1CCC2(CC1)CCN(C(=O)c1cccc(F)c1)CC2`, the AC50 entry was “inactive”. Take `N#CCCn1c(=O)c(-c2cccc(C#N)c2)nc2cnc(Oc3cccc(Cl)c3)nc21`: the AC50 result is “inactive”. As for `Cc1noc(NS(=O)(=O)c2ccc(NC(=O)CC34CC5CC(CC(Br)(C5)C3)C4)cc2)c1C`, the AC50 entry is “inactive”. Regarding `Nc1[nH]n2c(=O)c3c(nc2c1N=Nc1ccccc1)CCCC3`, the AC50 is 5620 nM (active). The same measure, in the same setting: in the case of `CN1C(=O)OC(C)(C)C1=O` it was “inactive”; in that of `Cc1ccc(-c2[nH]n3c(=O)c4c(nc3c2C)CCCC4)cc1`, 2510 nM (active). `COc1ccccc1NC(=O)Nc1nc(-c2cccnc2)nc2ccccc12`: the AC50 was 2510 nM (active). Same read-out and setting: in the case of `Cc1c(-n2cc(C(=O)c3cc(Cl)ccc3O)cc(C#N)c2=O)c(=O)n(-c2ccccc2)n1C` it was “inactive”; in that of `COc1ncc2nc(-c3ccc(Cl)cc3)c(=O)n(C[C@H]3CCCO3)c2n1`, 501 nM (active). As to `O=C(N/N=C1/C[C@@H](O)[C@@H](O)[C@@H]2[C@H]3C(=O)N(c4ccc(F)cc4F)C(=O)[C@@H]3CC[C@H]12)OCc1ccccc1`, the activity, negative = inhibition was -2.59% [at 11.4 µM] (inactive). As to `CN1CCCN(C)C1c1cc([N+](=O)[O-])ccc1O`, the activity, negative = inhibition was -14.3% [at 11.4 µM] (inactive).

Turning to `Cn1cccc1C(=O)N1CCC2(CC1)CN(Cc1ccc(C#N)cc1)C2`, the AC50 entry was “inactive”. As to `CCCCCCCCCCC/C=C\C(C)(C)/C=C\CCCC(=O)O`, the AC50 was 39800 nM (active).

On to `COc1ccc2[nH]cc(CCNc3ncnc4ccc(-c5cccc(C#N)c5)cc34)c2c1`, for which the concentration at half-maximal activity (AC50) is 2510 nM (active). For the compound `CC(C)[C@@H](OCc1ccccc1)[C@H](C)/C=N\O[C@@H](C)c1cn([C@H](CO)Cc2ccccc2)nn1`, the activity, negative = inhibition is -2.54% [at 11.4 µM] (inactive) and -7.97% [at 11.4 µM] (inactive). On to `C/C(=N\NC(=O)c1ccc(Cl)cc1)c1ccc(Br)s1`, for which the AC50 is 1260 nM (active). Regarding `CC(=O)N(C[C@@H](C)C(=O)O)c1c(I)cc(I)c(N)c1I`, the activity, negative = inhibition was -0.251% [at 25.6 µM] (inactive). As for `CCC(=O)OCN1C(=O)C=CC1=O`, the AC50 was 3160 nM (active). Same read-out and setting: next, `FC(F)(F)c1cc(CN2CC3(CCNCC3)C2)cc(C(F)(F)F)c1`: “inactive”. Take `N=c1nc(N2CCCCC2)cc(N)n1O`: the activity, negative = inhibition is -2.65% [at 25.6 µM] (inactive). Take `Cc1ccc2c(c1)nnn2C1CCN(S(=O)(=O)c2ccc(C(=O)N3C(C)CCCC3C)cc2)CC1` (stereo unspecified): the AC50 result was “inactive”. On the same count and under the same terms, next, `C[C@H](NCCc1ccc(O)cc1)[C@@H](O)c1ccc(O)cc1`: “inactive”; `N#C/C(=C\c1ccc(Cl)cc1)c1nc2ncccc2[nH]1`: 2000 nM (active). Still for that read-out and setting: in the case of `CC(C)(C)NS(=O)(=O)c1ccc(NC(=O)NC2CCCCC2)cc1` it was “inactive”. Same read-out and setting: next, `c1ccc(Nc2ncnc3ccc(-c4ccoc4)cc23)cc1`: 1580 nM (active); `Clc1ccc(CSc2nnc(-c3cccnc3)o2)cc1`: 3550 nM (active). On to `CCOC(=O)CSc1nc2c(cnn2-c2ccc(C)cc2)c(=O)[nH]1`, for which the AC50 is 562 nM (active).

Turning to `O=C1C=C(NCCN2CCOCC2)CC(c2ccccc2)C1` (stereo unspecified), the AC50 result is “inactive”. `CCOc1cc(CNCCO)cc(Br)c1OCc1ccccc1Cl`: the AC50 was 158 nM (active). On to `C=C(CC)C(=O)c1ccc(OCC(=O)O)c(Cl)c1Cl`, for which the activity, negative = inhibition was -13.9% [at 25.6 µM] (inactive). In the case of `CC(C)NC[C@H](O)c1cc(O)cc(O)c1`, the AC50 result was “inactive”. Same read-out and setting: in the case of `O=C(Nc1ccccc1Cl)c1ccn[nH]1` it was 794 nM (active). As for `N[C@@H](Cc1nn[nH]n1)C(=O)O`, the activity, negative = inhibition is -8.69% [at 11.4 µM] (inactive).

For `CCn1c2ccccc2c2cc(NC(=O)CSc3nnc(-c4ccc(OC)c(OC)c4)n3N)ccc21`, the AC50 was 7080 nM (active).

Regarding `Cc1nc2ccc(S(=O)(=O)NC(CC(C)C)C(=O)O)cc2s1` (stereo unspecified), the AC50 result is “inactive”. As to `Cc1ccc(Oc2nc(-c3ccccc3)ncc2S(C)(=O)=O)cc1`, the AC50 was 2820 nM (active). Still for that read-out and setting: in the case of `COCCNc1ncnc2ccc(-c3ccccc3OC)cc12` it was 2000 nM (active). Consider `CC(C)c1cccc2nc3c(c(C(C)(C)C)c12)Cn1c-3cccc1=O`, for which the AC50 was 12600 nM (active). Regarding `COCCn1c(=O)c(-c2cccs2)nc2cnc(Oc3ccc(OC)cc3)nc21`, the half-maximal activity concentration (AC50) was 2510 nM (active). With `CCNc1ncc2ncc(=O)n(C[C@H]3CCCO3)c2n1`, the AC50 was 10000 nM (active). Still for that read-out and setting: in the case of `Cc1cc(NC(=O)CSc2n[nH]c(-c3cccs3)n2)no1` it was 2510 nM (active); in that of `CN1CCCC[C@@H]1CCN1c2ccccc2Sc2ccc(S(C)=O)cc21` (stereo partly specified), “inactive”. The same measure, in the same setting: next, `COC(=O)[C@@]1(Cc2ccccc2)[C@H]2c3cc(C(=O)N4CCCC4)n(Cc4ccsc4Br)c3C[C@H]2CN1C(=O)c1ccccc1`: “inactive”; `O=[N+]([O-])c1ccccc1/C=N/n1c(COc2ccccc2)n[nH]c1=S`: 2510 nM (active); `O=C(c1cc(C(F)(F)F)cc(C(F)(F)F)c1)N1CCC2(CC1)CN(c1ccncc1)C2`: “inactive”. Regarding `CCNc1ncc2nc(-c3cccs3)c(=O)n(C[C@H]3CCCO3)c2n1`, the AC50 is 2510 nM (active).

For the compound `CCC(=O)O[C@@H]1[C@H](C)O[C@H](O[C@H]2[C@@H](N(C)C)[C@H](O)[C@@H](O[C@@H]3[C@@H](CC=O)C[C@@H](C)[C@@H](O)/C=C\C=C/C[C@@H](C)OC(=O)C[C@@H](OC(=O)CC)[C@H]3OC)O[C@H]2C)C[C@]1(C)O`, the AC50 entry was “inactive”. The same measure, in the same setting: next, `COc1ccc2c(Cl)c(C(=O)NCCCn3ccnc3)sc2c1Cl`: 631 nM (active); `Cc1cc(C)c(NC(=O)NC(=O)c2ccc(F)cc2)c(C)n1`: “inactive”.

For `O=c1c2c(nc3c(-c4ccccc4)c[nH]n13)CCC2`, the AC50 was 5620 nM (active). On to `OC1CC2CC[C@H](C1)N2CCCN1c2ccccc2Sc2ccc(Cl)cc21` (stereo partly specified), for which the activity, negative = inhibition is -12.5% [at 11.4 µM] (inactive). In the case of `CC(C)=NO[C@@H](C)c1cn([C@@H]2COC[C@@H]2O)nn1`, the activity, negative = inhibition is -6.31% [at 11.4 µM] (inactive). Take `O=c1oc2cc(Oc3c([N+](=O)[O-])cc(C(F)(F)F)cc3[N+](=O)[O-])ccc2c2c1CCCC2`: the AC50 is 3160 nM (active). On the same count and under the same terms, next, `COc1ccccc1-c1nnc(SCc2nc3ccccc3s2)n1C`: 14100 nM (active); `Cc1oc(-c2ccccc2)cc1C(=O)Nc1ccc(N(C)C)cc1`: 1410 nM (active). Still for that read-out and setting: next, `N#Cc1cccc(-c2nccc(NCc3cccs3)n2)c1`: 251 nM (active); `CCS(=O)(=O)N1CCC(C(=O)NCc2cccnc2)CC1`: “inactive”. With `COC(=O)[C@H]1C[C@@H]1[C@H](NC(=O)Oc1ccc(F)cc1)c1ccccc1`, the AC50 is 1000 nM (active). `c1ccc(-c2nc3ccccn3c2NCc2ccc3c(c2)OCO3)cc1`: the concentration at half-maximal activity (AC50) is 1780 nM (active). The same measure, in the same setting: next, `COc1ccc(/C=C2\OC(=O)c3c(OC)cccc32)cc1OC`: 3160 nM (active).

As to `CO[C@@H]1COC(=O)C/C=C\[C@@H](C)COC(=O)[C@H](COCc2ccccc2)NC(=O)C/C=C\[C@H]1C`, the activity, negative = inhibition is -7.1% [at 11.4 µM] (inactive).

In the case of `COc1cccc(CNC(=O)C2CCN(S(=O)(=O)N3CCCCC3)CC2)c1`, the AC50 result is “inactive”. As to `O=C(ON=C1CCN(S(=O)(=O)c2ccccc2)CC1)c1ccccc1`, the AC50 result is “inactive”. In the case of `Nc1ccc(S(=O)(=O)Nc2ccccn2)cc1`, the activity, negative = inhibition is -9.64% [at 25.6 µM] (inactive).

Take `Cc1cccc(CNc2nc(-c3ccoc3)nc3ccccc23)c1`: the AC50 is 1260 nM (active). In the case of `Cc1cccc(Cc2c(C)nc3nc(SCC(=O)NCc4ccco4)nn3c2C)c1`, the AC50 entry is “inactive”. Still for that read-out and setting: next, `c1csc(CNc2nc(-c3ccoc3)nc3ccccc23)c1`: 316 nM (active); `Cc1ccc2c(c1)N(CC(=O)NC1CCC(C)CC1)C(=O)CO2` (stereo unspecified): “inactive”; `Cn1c(=NC(=O)CCl)sc2ccccc21`: 2240 nM (active). Same read-out and setting: in the case of `CN(C)/C=C/C(=O)c1ccc(Cl)cc1` it was 4470 nM (active); in that of `CCNC(=O)c1c(NC(C)=O)sc2c1CCCC2`, 1260 nM (active); in that of `COc1ccc(-n2c(=O)c(CCc3ccccc3)nc3cnc(OC)nc32)cc1`, 15800 nM (active).

As to `CN(C)C[C@H]1CCC2=C(C1=O)C(c1ccc(Cl)c(Cl)c1)C1=C(CC[C@H](CN(C)C)C1=O)O2`, the activity, negative = inhibition was -2.04% [at 2.29 µM] (inactive). Take `CCOc1cc(NC(=O)c2ccccc2[N+](=O)[O-])c(OCC)cc1NC(=O)CC(C)C`: the AC50 result is “inactive”. Still for that read-out and setting: in the case of `Cc1ccc(SCc2ccc(C(=O)NCc3ccncc3)cc2)cc1` it was 355 nM (active); in that of `Cc1ccc(SCCNC(=O)c2ccccc2)cc1`, 10000 nM (active); in that of `Cc1ccc(SCCNC(=S)Nc2ccc(C)c(C)c2)cc1`, 11200 nM (active). On the same count and under the same terms, next, `Nc1ccc(S(=O)(=O)Nc2cnc3ccccc3n2)cc1`: “inactive”.

Take `Cc1cc(C)n2nc(SCN3C(=O)c4ccccc4C3=O)nc2n1`: the activity, negative = inhibition was 18.7% [at 11.4 µM] (inactive). For `COC(=O)c1ccc(NC(=O)C2CCCCC2C(=O)O)cc1` (stereo unspecified), the AC50 entry is “inactive”.

The values above are taken from PubChem BioAssay AID1851 (National Center for Advancing Translational Sciences (NCATS), 2009).
